Screening results deposited in PubChem by Broad Institute.
Tg IFNy HTS: T. gondii growth inhibition under IFN-gamma. Toxoplasma gondii growth in IFN-gamma-treated host cells; active compounds read low. activity change, negative = inhibition, % (concentration not given with the values). hit rate 3.8% among 69,000. AID 1259416; in the data active = activity change below about -70%, passing the limit was not always enough;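 note: host cells are HeLa cells infected with Toxoplasma gondii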
Each line names hits and unclear results; the compound was inactive in the other large screens; ! = repeats disagree. Many of the other results were omitted from the sample, so hits are more common in it than they were.

C=C(NC(=O)C(=C)NC(=O)c1csc(C2=N[C@@H]3c4csc(n4)[C@H]4NC(=O)c5csc(n5)[C@H]([C@](C)(O)[C@@H](C)O)NC(=O)[C@H]5CSC(=N5)/C(=C/C)NC(=O)[C@H]([C@@H](C)O)NC(=O)c5csc(n5)[C@]3(CC2)NC(=O)[C@H](C)NC(=O)C(=C)NC(=O)[C@H](C)NC(=O)[C@H]([C@@H](C)CC)N[C@@H]2C=Cc3c([C@H](C)O)cc(nc3[C@H]2O)C(=O)O[C@@H]4C)n1)C(N)=O	Tg IFNy HTS -72
Cc1cc(C)n(CCCC(=O)N2CCC3(CN(C)C(=O)O3)C2)n1 (stereo unspecified)	none
COCCN1CCc2ncnc(N3CCOCC3)c2CC1	none
Cc1ccccc1NC(=O)Cn1nc(-c2ccc(Cl)cc2)c2ccccc2c1=O	none
Cc1nc(-c2cccc(F)c2)sc1CCNC(=O)c1ccc(C(F)(F)F)cc1	Tg IFNy HTS -90
O=C(Cn1ncc2c(N3CCCCC3)ncnc21)NCc1ccccc1	Tg IFNy HTS -92
CCOc1ccc(CC(=O)NCCc2sc(-c3cccc(F)c3)nc2C)cc1	none
CCC(NC(=O)CC(=O)Nc1ccc(C)c(Cl)c1)c1nc(C)no1 (stereo unspecified)	none
CCc1nc(CNC(=O)C(CC)n2cc(C(C)=O)c3ccccc32)cs1 (stereo unspecified)	none
CC(C)Cc1ccc(C(=O)C(C)N2CCN(c3ccc(C(F)(F)F)cn3)CC2)cc1 (stereo unspecified)	none
COc1ccc(S(=O)(=O)Nc2ccc3c(c2)C(=O)N([C@@H](C)CO)C[C@H](C)[C@H](CN(C)Cc2ccc(C(F)(F)F)cc2)OCCCC[C@H](C)O3)cc1	Tg IFNy HTS -107
NCC(c1ccco1)N1CCCCCC1 (stereo unspecified)	none
Cc1cc(C)c(S(=O)(=O)N2CCC3(CC2)Nc2cc(F)ccc2-n2cccc23)c(C)c1	none
Cc1cnn(Cc2nc(-c3ccc(NC(=O)COc4ccccc4)cc3)oc2C)c1	none
C=CCn1c(Cc2ccc(O)c(Cl)c2)n[nH]c1=S	none
Cc1ccc(S(=O)(=O)Nc2cnc3ccccc3c2)cc1	none
OCCn1cc(-c2ccc3c(c2)CC/C3=N\O)c(-c2ccncc2)n1	Tg IFNy HTS -78!
Cc1nn(-c2cc(N3CCCCC3)ncn2)c(C)c1CCC(=O)NC1CCCC1	none
Cc1ccc2c(c1)cc(S(=O)(=O)c1ccccc1)c(=O)n2CC(=O)NC1CCCCC1	none
CCOc1ccc(OCC)c(S(=O)(=O)Oc2cccc3ccc(C)nc23)c1	Tg IFNy HTS -93
CCOc1cc(CCC(=O)Nc2ccc3[nH]c4c(c3c2)CCCC4)on1	none
COCCN1CCN(C(=O)N2CCOCC2)Cc2ccc(C)nc21	none
COc1ccc2c(c1)NC1(CCN(S(=O)(=O)c3c(C)cc(C)cc3C)CC1)c1cccn1-2	none
COC(=O)C1=C(C)NC(C)=C(C(=O)OCCCN2CCC(c3ccccc3)(c3ccccc3)CC2)[C@@H]1c1cccc([N+](=O)[O-])c1	Tg IFNy HTS -87
Cc1nc(N2CCCC2)nc(-c2ccc(S(C)(=O)=O)cc2)c1C	none
CC(C)=CCc1c2c(c3occ(-c4ccc(O)c(O)c4)c(=O)c3c1O)C=CC(C)(C)O2	none
CC1CCN(S(=O)(=O)c2ccc3c(ccc(=O)n3CC(=O)NC(C)C)c2)CC1	none
CC1CCCN(c2ncc3c(n2)[C@H]2CN(C(=O)c4ccccc4)C[C@@H]2S(=O)(=O)C3)C1 (stereo partly specified)	none
CCc1ccc(-c2nccn2CCCN2CCCC(O)C2)nc1 (stereo unspecified)	none
Cc1nc2nc[nH]n2c(=O)c1CCC(=O)NCC1(c2cccc(F)c2)CCOCC1	none
CC(C)(C)c1ccc(-c2nc(-c3ccc(Cl)cc3)no2)cc1	none
O=C(c1cccc(-n2cnnc2)n1)N1CCc2[nH]nc(-c3ccccc3)c2C1	none
Cc1cc(C)nc(N2CCC(CNC(=O)c3cc(C(C)(C)C)[nH]n3)CC2)n1	Tg IFNy HTS -77
C[C@H]1CN([C@@H](C)CO)S(=O)(=O)c2ccc(C#CC(C)(C)O)cc2O[C@H]1CN(C)Cc1ccc(F)cc1	none
COc1ccc(-n2nnc(C(C)=O)c2Nc2ccc(C(=O)N3CCCC3)cc2)cc1	none
Cc1cc(N2CCC3(CCNC(=O)CC3)CC2)nc(-c2ccccc2O)n1	none
CCO[C@@H]1CC[C@@H]2[C@H]1OCCN2C(=O)/C=C/c1cccs1	none
FC(F)(F)c1cc(N/N=C2/CCSc3sccc32)cc(C(F)(F)F)c1	Tg IFNy HTS -103.2
C[C@@H]1CCCCO[C@@H](CN(C)Cc2ccc(Cl)c(Cl)c2)[C@@H](C)CN([C@@H](C)CO)C(=O)c2cc(NS(=O)(=O)c3cccs3)ccc2O1	none
COC[C@H]1CCC[C@]12CN(S(=O)(=O)c1cccs1)CCO2	none
CCOc1ccc(CNc2nc(-c3nnc(-c4cccc(C)c4)o3)nc3ccccc23)cc1	none
COC(=O)CC1C(=O)NCCN1C(=O)c1cccc2c1NCCC2 (stereo unspecified)	none
O=C(NCC(CO)Cc1cccs1)c1c(O)cccc1O (stereo unspecified)	none
O=C(CN1C(=O)CCc2cc(S(=O)(=O)N3CCCC3)ccc21)Nc1cccc(F)c1	none
COc1ccccc1CNC(=O)c1cc2cc(S(=O)(=O)N(C)C)ccc2n1Cc1ccncc1	none
CC(C)N1C2CN(Cc3ccco3)CC2C[C@@H]1C(=O)NCC1CC1 (stereo partly specified)	none
CC(=O)Nc1ccc(Cl)c(C(=O)N2CCCC2c2nc(C(C)C)no2)c1 (stereo unspecified)	none
COC(=O)c1c(NCc2cccc(OC)c2)c2cc(Cl)ccc2[nH]c1=O	Tg IFNy HTS -114
Cc1nccc2[nH]c(=O)ccc12	none
COc1ccc2c(c1)c(CN(C)Cc1n[nH]c3c1CCCC3)cn2C(C)C	none
Cc1c(S(=O)(=O)N2CCN(c3nsc4ccccc34)CC2)cnn1C(F)F	none
CCOC(=O)Nc1nc2ccccc2[nH]1	none
CCc1nc(CNC(=O)c2cc(-c3cnn(CC)c3C)on2)no1	none
Cc1nc(-c2ccccc2)sc1CCNC(=O)c1ccccc1	none
COc1cccc(CN2C[C@@H]3CCN(C(=O)C4CCC4)CC[C@H]3S2(=O)=O)c1	Tg IFNy HTS -90.7
CCc1ccc(C(=O)Nc2ccc(-c3nc(Cn4nc(C)cc4C)c(C)o3)cc2)cc1	none
COc1ccc(Cl)cc1NC(=O)Cn1ncc2c(N3CCN(c4ccccn4)CC3)ncnc21	Tg IFNy HTS -92
CC1CCCCN1C(=O)c1ccn(-c2ccc3ccccn23)n1 (stereo unspecified)	none
OC1CCC(Nc2ncc3nc(Nc4c(F)cc(F)cc4F)n([C@H]4CCOC4)c3n2)CC1 (stereo partly specified)	Tg IFNy HTS -73
CCOC(=O)N1CCC2(CC1)N=C(c1ccccc1O)CC(c1cc(Cl)ccc1O)N2 (stereo unspecified)	none
N#Cc1c(=N)nc2oc3ccc(Cl)cc3c3c(C#N)c(N)[nH]c1c23	Tg IFNy HTS -75
CN1CCN2C[C@@H](NC(=O)C3(Cn4cccn4)CC3)C[C@H]2C1	none
COCCn1c(COc2ccc(Cl)cc2)nc2ccccc21	none
COc1ccc(-c2nc(CN3C(=O)C(O)(c4cccc(F)c4)c4ccccc43)c(C)o2)cc1 (stereo unspecified)	Tg IFNy HTS -74
CCOCC1CC2(COCCN2C(=O)c2ccoc2C)CO1 (stereo unspecified)	none
COc1ccc(S(=O)(=O)N2CCC3(CC2)Nc2cc(OC)ccc2-n2cccc23)cc1	none
O=S(=O)(Cc1nc(-c2ccsc2)no1)c1ccc(Cl)cc1	none
O=C1OC(=O)C2C3CCC(O3)C12 (stereo unspecified)	Tg IFNy HTS -75
FC(F)(F)c1cccc(-c2ccc(-c3cccc(C(F)(F)F)c3)o2)c1	none
CCCCOc1ccc(NC(=O)CN2CCN(CC)CC2)cc1	none
CCN(CC)c1ncnc2c1cnn2CC(=O)NC(C)c1ccccc1 (stereo unspecified)	none
O=c1[nH]c2ccccc2c(O)c1-c1nc(-c2ccc(Br)cc2)no1	none
COc1ccc(C2=NC3(CCN(C(C)=O)CC3)NC(c3cc(Cl)ccc3O)C2)cc1 (stereo unspecified)	none
CNC(=S)N1N=C(c2c(-c3ccccc3)c3cc(Cl)ccc3[nH]c2=O)CC1c1ccccc1 (stereo unspecified)	none
Cc1cccc(CN(Cc2ccccc2)C(=O)CCc2ccncc2)n1	none
